In PubChem BioAssay (NCI) one finds growth data, which are given here for eight compounds.

Test systems include SK-MEL-2 melanoma; EKVX NSCLC; SN12C renal; UO-31 renal; TK-10 renal; ACHN renal; CAKI-1 renal; A498 renal; CCRF-CEM leukemia; MOLT-4 leukemia; SR leukemia; OVCAR-8 ovarian; OVCAR-4 ovarian; SK-OV-3 ovarian; IGROV1 ovarian; OVCAR-3 ovarian; HS 578T breast; NCI/ADR-RES ovarian; OVCAR-5 ovarian; RPMI-8226 leukemia.
Holding throughout (experiment): NCI-60 one-dose screen, 48 h (100 = growth as untreated, 0 = no growth, -100 = all killed)
Common to all, as to details: 10 µM unless noted

This is part of a sample that, as a whole, favours compounds with a hit. Of some 83,000 tested, about 20% had one in any assay.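 Testing used 96-well plates and a 48-hour single-concentration exposure. Example: -40 means 40% of the starting cells died.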 Unmarked numbers belong to inactive results. The source made the active and inactive calls. Rule for the calls: active = growth percent below 10; inactive = the rest.

`O=C(NCCN1CCCCC1)n1cc(-c2ccncc2)c(-c2ccc(Cl)c(O)c2)n1`: the growth with SK-MEL-2 melanoma is 60.8%; in the experiment on EKVX NSCLC it was 114%; with SN12C renal it was 81.6%; in the experiment with UO-31 renal it was 55.4%; with TK-10 renal, 79.4%; in the experiment on ACHN renal, 57.4%. Also, the growth in the experiment with CAKI-1 renal was 109%; in the experiment with A498 renal, 114%; in the experiment on CCRF-CEM leukemia, 87%; in the experiment with MOLT-4 leukemia, 88.2%; in the experiment on SR leukemia, 70.9%; in the experiment on OVCAR-8 ovarian it was 89.1%. For the same compound, the growth in the experiment with OVCAR-4 ovarian is 122%; in the experiment with SK-OV-3 ovarian it was 71.5%; with IGROV1 ovarian, 74%; in the experiment with OVCAR-3 ovarian, 113%; in the experiment with HS 578T breast, 92.5%; in the experiment on NCI/ADR-RES ovarian it was 95.6%.
Take `COc1cc(/C=N/NC(=O)Cn2c(-c3ccc(C)o3)nc3ccccc32)ccc1OCc1ccccc1`: the growth is 94.5% with SK-MEL-2 melanoma; 75.2% in the experiment on EKVX NSCLC; 95.4% in the experiment on SN12C renal; 61.8% in the experiment on UO-31 renal; 93.4% with TK-10 renal; 85.4% with ACHN renal. Further, the growth in the experiment with CAKI-1 renal is 82.6%; with A498 renal it was 78.5%; with CCRF-CEM leukemia, 80.6%; with MOLT-4 leukemia, 50.2%; with SR leukemia, 74.5%; in the experiment with OVCAR-8 ovarian it was 81.3%. The growth was 88.1% with OVCAR-5 ovarian; 90% in the experiment on OVCAR-4 ovarian; 91.7% with SK-OV-3 ovarian; 94.3% with IGROV1 ovarian; 82% in the experiment on OVCAR-3 ovarian; 70.4% in the experiment with HS 578T breast. The growth in the experiment on NCI/ADR-RES ovarian is 92.6%.
Take `CCCCCCCCCCCCCC1=NC(C)(C)CN1C(C)C`: the growth in the experiment on SK-MEL-2 melanoma was -66.3% (active); in the experiment on EKVX NSCLC, -2.5% (active); in the experiment with SN12C renal, 9.87% (active); with UO-31 renal, -65.1% (active); in the experiment on TK-10 renal, -73% (active); in the experiment on ACHN renal, -67.2% (active). The growth in the experiment on CAKI-1 renal was -67% (active); in the experiment with A498 renal, 87.7%; in the experiment on CCRF-CEM leukemia, -44.1% (active); in the experiment on MOLT-4 leukemia, -58.5% (active); in the experiment on SR leukemia, -46.5% (active); in the experiment on OVCAR-8 ovarian it was -12.4% (active). Moreover, the growth with OVCAR-5 ovarian was 39.7%; with OVCAR-4 ovarian, 7.76% (active); with SK-OV-3 ovarian, -2.05% (active); with IGROV1 ovarian, -30.4% (active); with OVCAR-3 ovarian, -56.3% (active); in the experiment on HS 578T breast it was -28.1% (active). Also, the growth in the experiment with NCI/ADR-RES ovarian is -12.4% (active).
Take `CC(C)c1nc2ccccc2n1CC(=O)N/N=C/c1cccc(O)c1`: the growth was 107% with SK-MEL-2 melanoma; 105% with EKVX NSCLC; 94.1% in the experiment with SN12C renal; 80.2% in the experiment with UO-31 renal; 93.5% with TK-10 renal; 95.7% in the experiment on ACHN renal. The growth is 101% with CAKI-1 renal; 88% in the experiment with A498 renal; 94.9% with CCRF-CEM leukemia; 91.9% with MOLT-4 leukemia; 89.7% in the experiment on SR leukemia; 92.6% with OVCAR-8 ovarian. Besides, the growth in the experiment with OVCAR-5 ovarian is 108%; in the experiment with OVCAR-4 ovarian, 104%; with SK-OV-3 ovarian, 93.2%; in the experiment with IGROV1 ovarian, 118%; in the experiment on OVCAR-3 ovarian it was 109%; in the experiment with HS 578T breast, 98.3%. Moreover, the growth in the experiment on NCI/ADR-RES ovarian was 109%.
Regarding `COc1cc(-c2nn(C(=O)NCCN3CCN(C)CC3)cc2-c2ccncc2)ccc1Cl`, the growth is 89.5% in the experiment on SK-MEL-2 melanoma; 46.9% in the experiment on EKVX NSCLC; 82.4% with SN12C renal; 54% in the experiment with UO-31 renal; 20.5% in the experiment with TK-10 renal; 69.5% with ACHN renal. The growth was 79.7% in the experiment on CAKI-1 renal; 65.8% with A498 renal; 88.8% in the experiment on CCRF-CEM leukemia; 77.4% with MOLT-4 leukemia; 77.5% with SR leukemia; 24.5% in the experiment on OVCAR-8 ovarian. The growth is 84.6% with OVCAR-5 ovarian; 78% with OVCAR-4 ovarian; 55.1% in the experiment with SK-OV-3 ovarian; 75% in the experiment on IGROV1 ovarian; 76.9% with HS 578T breast; 82.4% with NCI/ADR-RES ovarian.
On to `CCN(CC)CCNC(=O)n1cc(-c2ccncc2)c(-c2ccc(Cl)c(OC)c2)n1`, for which the growth was 96.1% in the experiment on SK-MEL-2 melanoma; 61.8% with EKVX NSCLC; 90.7% with SN12C renal; 69.2% in the experiment on UO-31 renal; 26.9% in the experiment with TK-10 renal; 77.6% in the experiment on ACHN renal. For the same compound, the growth with CAKI-1 renal was 99.7%; in the experiment on A498 renal, 95.5%; with CCRF-CEM leukemia it was 98.3%; in the experiment with MOLT-4 leukemia, 82%; in the experiment with SR leukemia, 80.7%; with OVCAR-8 ovarian, 31%. Besides, the growth was 98.8% in the experiment with OVCAR-5 ovarian; 92.6% with OVCAR-4 ovarian; 75.5% with SK-OV-3 ovarian; 88.8% with IGROV1 ovarian; 101% with OVCAR-3 ovarian; 90.1% in the experiment with HS 578T breast. Further, in the experiment on NCI/ADR-RES ovarian, the growth is 83.5%.
Turning to `COc1ccc(Nc2nc(N)nc3c(=O)[nH]ccc23)cc1`, the growth is 111% in the experiment on SK-MEL-2 melanoma; 105% in the experiment with EKVX NSCLC; 113% in the experiment on SN12C renal; 64.6% in the experiment on UO-31 renal; 173% with TK-10 renal; 115% in the experiment with ACHN renal. Besides, the growth in the experiment on CAKI-1 renal was 93.3%; in the experiment with A498 renal, 120%; in the experiment on CCRF-CEM leukemia, 83.9%; with MOLT-4 leukemia, 97.8%; with RPMI-8226 leukemia it was 97.3%; in the experiment with OVCAR-8 ovarian it was 107%. In addition, the growth in the experiment on OVCAR-5 ovarian is 107%; in the experiment on OVCAR-4 ovarian it was 111%; in the experiment on SK-OV-3 ovarian it was 107%; with IGROV1 ovarian it was 87.5%; in the experiment with OVCAR-3 ovarian, 113%; in the experiment on HS 578T breast, 118%. In addition, the growth with NCI/ADR-RES ovarian was 100%.
On to `CN1C(=O)C(C(=O)/C=C/c2ccccc2C(=O)O)C(=O)N(C)C1=O`, for which the growth in the experiment with SK-MEL-2 melanoma was 106%; with EKVX NSCLC, 105%; in the experiment on SN12C renal, 101%; in the experiment on UO-31 renal, 87%; with TK-10 renal it was 102%; in the experiment with ACHN renal, 108%. Besides, the growth in the experiment on CAKI-1 renal is 90%; with A498 renal, 104%; with CCRF-CEM leukemia it was 91.9%; in the experiment on MOLT-4 leukemia, 97.1%; with SR leukemia, 98.1%; in the experiment with OVCAR-8 ovarian, 102%. Moreover, the growth in the experiment on OVCAR-5 ovarian is 104%; with OVCAR-4 ovarian, 109%; in the experiment on SK-OV-3 ovarian, 88.8%; in the experiment on IGROV1 ovarian, 119%; in the experiment with OVCAR-3 ovarian it was 110%; with HS 578T breast, 98.5%. For the same compound, the growth in the experiment on NCI/ADR-RES ovarian was 114%.
